Results: PubChem BioAssay (NCATS)
Results filed as inconclusive are left out. Where a call stands in place of a potency, no number is given. A number with no mark means an inactive call. The source made the active and inactive calls. Unless noted, calls follow the shape of the dose curve; as a rule, active = well fitted curve in the direction sought with a large enough effect; inconclusive = small, poorly fitted or top-dose-only effect, or another doubt; inactive = no such curve, though single readings can be large; an effect the other way counts as inactive or inconclusive.

Columns and labels:
[1] = qHTS to identify inhibitors of the type 1 interferon - major histocompatibility complex class I in skeletal muscle: primary screen against the NCATS Pharmaceutical Collection (AID 1347407);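 also: luminescence of HiBiT knocked into endogenous HLA-B as interferon-induced MHC class I level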
Procedure, shortened: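 Immortalized human myoblasts (C25cl48) with HiBiT knocked into endogenous HLA-B*08:01 were stimulated with 4 ng/ml IFN-beta and treated with compounds (8-point, 1:5, top 46 uM final) for 24 h at 37 C; HiBiT lytic luminescence read.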

[2] = biological target: Protein phosphatase 1D (Homo sapiens) (UniProt O15297); experiment: RapidFire Mass Spectrometry qHTS Assay for Modulators of WT P53-Induced Phosphatase 1 (WIP1) (AID 1347424);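 also: amount of dephosphorylated VEPPL-S-QETFS peptide product formed by WIP1; series mostly up to about 63 µM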
Procedure, shortened: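 WIP1 (10 nM final) was preincubated 1 h at room temperature with compounds in Tris-HCl pH 7.5, 30 mM MgCl2, TCEP, EGTA, BSA; 2 uM VEPPL-pS-QETFS phosphopeptide was added for 5 min, quenched with formic acid, and dephosphorylated product quantified by RapidFire MS.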

[3] = biological target: Protein phosphatase 1D (Homo sapiens) (UniProt O15297); experiment: Rhodamine-PBP qHTS Assay for Modulators of WT P53-Induced Phosphatase 1 (WIP1) (AID 1347425)
Procedure, shortened: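 Read-out: Rhodamine-PBP fluorescence (ex 525/em 598 nm) for released Pi, read each minute for 11 min after adding 10 uM VEPPL-pS-QETFS; signal taken as f1 minus pre-substrate f0. Enzyme 5 nM WIP1 with 1 hr room-temperature compound preincubation.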

[4] = Primary qHTS for inhibitors of La Crosse Virus (LACV) - induced cell death in SH-SY5Y cells (AID 1508616);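 also: top concentration of the series differs between compounds; higher means more rescue of cells from virus-induced death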
Procedure, shortened: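 Protection against LACV-induced cell death is scored in SH-SY5Y cells exposed to compounds and virus (0.01 MOI) for 6 days. Data normalized to virus-infected DMSO wells and virus-free DMSO wells.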

[5] = biological target: Calcium and integrin-binding protein 1 (Homo sapiens) (UniProt Q99828); experiment: Primary qHTS for Identification of Calcium Integrin Binding Protein 1 (CIB1) Competitor (AID 1508620);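 also: GST tagged CIB1 binding a fluorescein labelled alphaIIb integrin peptide tracer; top concentration of the series differs between compounds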
Procedure, shortened: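 Fluorescence polarization competition: CIB1-GST (1 uM final) preincubated with compound 15 min at room temperature, then FITC-labeled alphaIIb peptide (100 nM final) added for another 15 min. Polarization read at Ex 480/Em 540.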

[6] = Primary qHTS for small molecule stabilizers of the endoplasmic reticulum resident proteome: Secreted ER Calcium Modulated Protein (SERCaMP) assay (AID 1508630)
Procedure, shortened: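 GLuc-SERCaMP-expressing SH-SY5Y cells, pretreated 16 h with compound, are challenged with thapsigargin to empty ER calcium stores; after 4 h, coelenterazine is added directly to the medium and luminescence is imaged.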

[7] = A High-Content qHTS Against Drug Library for the Identification of Small Molecules that Inhibit DYT1 Early Onset Primary Dystonia-Associated Cell Pathology (AID 1645839; calls by dose curve; also: series mostly up to about 46 µM)
Procedure, shortened: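 Readout: %pathology, the punctate EGFP-TorsinA distribution from imaging, as the primary channel and cell count as the toxicity counterscreen. HEK293 Flp-In cells expressing delE TorsinA were induced with tetracycline and treated with compound for 48 h.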

[8] = biological target: Cytochrome P450 2D6 (Homo sapiens) (UniProt P10635); experiment: Cytochrome P450 family 2 subfamily D member 6 (CYP2D6) small molecule antagonists: luciferase biochemical (cell-free) qHTS assay (AID 1645840; active = well fitted curve in the direction sought with a large enough effect in the repeat runs; an effect the other way counts as inactive or inconclusive; also: nearly all actives have a fitted effect of over 55% in size; also: potency is read from the fitted curve at half-maximal effect)
Procedure, shortened: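 P450-Glo luminescent screen: recombinant CYP2D6 enzyme–proluciferin substrate mix preincubated with compound 10 min at room temperature, then NADPH regeneration added for 1 h at room temperature. Detection reagent added for 20 min; luciferin light read as relative luminescence units.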

[9] = Counterscreen qHTS for small molecule stabilizers of the endoplasmic reticulum resident proteome: GLuc-NoTag assay (AID 1508627);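 also: SH-SY5Y cells given compound then 100 nM thapsigargin to empty ER calcium; series mostly up to about 76 µM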
Procedure, shortened: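 SH-SY5Y cells stably expressing constitutively secreted GLuc (no SERCaMP tag) were pre-incubated 5 h, treated with compound for 19 h, then 100 nM thapsigargin for 4 h at 37C; medium GLuc read by coelenterazine luminescence.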

[10] = Confirmatory qHTS for small molecule stabilizers of the endoplasmic reticulum resident proteome: Secreted ER Calcium Modulated Protein (SERCaMP) assay (AID 1508628); also: series mostly up to about 76 µM; nearly all actives have a fitted effect of over 40% in size
Procedure, shortened: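 SH-SY5Y cells stably expressing GLuc-SERCaMP, treated 16 h with compound (primary 1.53, 7.67, 38.3 uM; confirmation 11 concentrations, up to 76.6 uM), then 100 nM thapsigargin for 4 h. Secreted Gaussia luciferase in medium read by coelenterazine luminescence.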

[11] = Cell Viability qHTS for small molecule stabilizers of the endoplasmic reticulum resident proteome (AID 1508629); settings: cell viability counter-screen, 100 nM thapsigargin for final 4 h;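 also: human SH-SY5Y neuroblastoma cells carrying the GLuc-SERCaMP reporter; compound exposure about 46 h in total before the viability read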
[12] = qHTS to identify inhibitors of the type 1 interferon - major histocompatibility complex class I in skeletal muscle: primary screen against the NCATS Mechanism Interrogation Plate v5.0 (MIPE) Libary (AID 1347411); also: nearly all actives have a fitted effect of over 65% in size
Procedure, shortened: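 Luminescence from HiBiT-tagged endogenous HLA-B*08:01 served as the MHC class I read-out. CRISPR-engineered C25cl48 human myoblasts received 4.0 ng/ml IFN-beta plus compound for 24 hrs, with an 11-point, 1:3 series topping at 46 uM final.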

Sequence of Calcium and integrin-binding protein 1 (Homo sapiens) (Q99828 whole entry, looked up): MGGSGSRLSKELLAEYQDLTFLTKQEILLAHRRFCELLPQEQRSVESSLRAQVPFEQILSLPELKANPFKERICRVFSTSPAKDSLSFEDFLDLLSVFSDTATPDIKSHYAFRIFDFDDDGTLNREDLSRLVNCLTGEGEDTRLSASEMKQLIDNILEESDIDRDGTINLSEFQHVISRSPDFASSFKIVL
Sequence of Cytochrome P450 2D6 (Homo sapiens) (P10635 whole entry, looked up): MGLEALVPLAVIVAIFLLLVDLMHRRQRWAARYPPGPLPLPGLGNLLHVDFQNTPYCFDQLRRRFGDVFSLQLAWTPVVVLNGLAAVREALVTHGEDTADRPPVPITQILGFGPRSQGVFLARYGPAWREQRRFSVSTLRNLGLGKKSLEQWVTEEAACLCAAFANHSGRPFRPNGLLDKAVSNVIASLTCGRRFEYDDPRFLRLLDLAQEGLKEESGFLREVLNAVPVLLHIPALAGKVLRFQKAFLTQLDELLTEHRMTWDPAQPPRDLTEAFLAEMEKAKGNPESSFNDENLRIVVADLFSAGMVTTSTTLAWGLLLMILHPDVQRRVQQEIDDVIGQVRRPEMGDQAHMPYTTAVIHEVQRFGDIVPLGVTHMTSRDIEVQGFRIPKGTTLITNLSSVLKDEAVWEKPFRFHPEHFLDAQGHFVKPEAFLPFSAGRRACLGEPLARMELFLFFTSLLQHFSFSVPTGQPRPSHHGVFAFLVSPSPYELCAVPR
Sequence of Protein phosphatase 1D (Homo sapiens) (O15297 whole entry, looked up): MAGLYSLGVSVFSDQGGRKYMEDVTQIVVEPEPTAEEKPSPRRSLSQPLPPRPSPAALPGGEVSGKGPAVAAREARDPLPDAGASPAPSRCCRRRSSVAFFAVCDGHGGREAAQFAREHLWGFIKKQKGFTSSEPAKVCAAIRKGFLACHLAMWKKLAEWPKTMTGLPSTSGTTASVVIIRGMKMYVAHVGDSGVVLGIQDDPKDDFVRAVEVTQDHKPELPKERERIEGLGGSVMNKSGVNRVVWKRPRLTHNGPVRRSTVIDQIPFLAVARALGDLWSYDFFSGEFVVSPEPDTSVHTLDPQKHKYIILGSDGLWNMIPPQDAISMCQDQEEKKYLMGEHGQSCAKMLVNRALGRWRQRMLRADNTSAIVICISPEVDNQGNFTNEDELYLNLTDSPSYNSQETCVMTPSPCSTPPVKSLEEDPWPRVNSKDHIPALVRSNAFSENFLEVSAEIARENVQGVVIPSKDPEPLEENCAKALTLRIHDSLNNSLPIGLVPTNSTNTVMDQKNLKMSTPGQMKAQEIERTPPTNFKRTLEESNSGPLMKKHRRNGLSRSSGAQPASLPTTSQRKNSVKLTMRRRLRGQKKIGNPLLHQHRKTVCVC

With `CCOC(=O)[C@H](CCc1ccccc1)N[C@@H](C)C(=O)N1Cc2cc(OC)c(OC)cc2C[C@H]1C(=O)O` the outcome [1] was “inactive”, the outcome [2] was “inactive” and the outcome [3] was “inactive”. The outcome [4] was “inactive”, the outcome [5] was “inactive” and the outcome [6] was “inactive”. For the same molecule, the Potency [7] was “inactive” and the Potency [8] was “inactive”.

For `NC(=O)c1ccc([N+](=O)[O-])cc1Cl`, the outcome [1] was “inactive”, the outcome [2] was “inactive” and the outcome [3] was “inactive”. For the same molecule, the outcome [4] was “inactive”, the outcome [5] was “inactive” and the outcome [6] was “inactive”. The Potency [7] was “inactive” and the Potency [8] was “inactive”.

For `CCN(CC)C(=O)c1cccc(C)c1`, the outcome [1] was “inactive”, the outcome [2] was “inactive” and the outcome [3] was “inactive”. For the same molecule, the outcome [4] was “inactive”, the outcome [5] was “inactive” and the outcome [9] was “inactive”. The Potency [10] was “inactive”, the max response [11] was 12.2% and the Potency [7] was “inactive”. For the same molecule, the Potency [8] was “inactive”.

For `CCc1cccc(CC)c1NC(=O)CN(CC(=O)O)CC(=O)O`, the outcome [1] was “inactive”, the outcome [2] was “inactive” and the outcome [3] was “inactive”. For the same molecule, the outcome [4] was “inactive”, the outcome [5] was “inactive” and the outcome [6] was “inactive”. The Potency [7] was “inactive” and the Potency [8] was “inactive”.

For `O=C(CCBr)N1CCN(C(=O)CCBr)CC1`, the outcome [1] was “inactive”, the outcome [2] was “inactive” and the outcome [3] was “inactive”. For the same molecule, the outcome [4] was “inactive”, the outcome [5] was “inactive” and the outcome [6] was “inactive”. The Potency [7] was “inactive”.

For `Cc1cc(O)cc(C)c1Cl`, the outcome [1] was “inactive”, the outcome [2] was “inactive” and the outcome [3] was “inactive”. The outcome [4] was “inactive”, the outcome [5] was “inactive” and the outcome [6] was “inactive”. The Potency [7] was “inactive” and the Potency [8] was “inactive”.

For `Cc1c(Cn2ccnc2)c2ccccc2n1CCC(=O)O`, the outcome [1] was “inactive”, the outcome [2] was “inactive” and the outcome [3] was “inactive”. The outcome [4] was “inactive”, the outcome [5] was “inactive” and the outcome [6] was “inactive”. For the same molecule, the Potency [7] was “inactive”.

For `Cc1cc(C)c(NC(=O)CN(CC(=O)O)CC(=O)O)c(C)c1Br`, the outcome [1] was “inactive”, the outcome [2] was “inactive” and the outcome [3] was “inactive”. For the same molecule, the outcome [4] was “inactive”, the outcome [5] was “inactive” and the outcome [6] was “inactive”. For the same molecule, the Potency [7] was “inactive” and the Potency [8] was “inactive”.

For `CCOC(=O)[C@H](CCc1ccccc1)N[C@@H](C)C(=O)N1CCC[C@H]1C(=O)O`, the outcome [1] was “inactive”, the outcome [12] was “inactive” and the outcome [2] was “inactive”. For the same molecule, the outcome [3] was “inactive”, the outcome [4] was “inactive” and the outcome [5] was “inactive”. The outcome [6] was “inactive”, the Potency [7] was “inactive” and the Potency [8] was “inactive”.

For `C/C=C/C(=O)N(CC)c1ccccc1C`, the outcome [1] was “inactive”, the outcome [12] was “inactive” and the outcome [2] was “inactive”. For the same molecule, the outcome [4] was “inactive”, the outcome [5] was “inactive” and the Potency [7] was “inactive”. The Potency [8] was “inactive”.

For `C[N+](C)(C)CC(O)CC(=O)[O-]` (centres undefined), the outcome [1] was “inactive”, the outcome [2] was “inactive” and the outcome [3] was “inactive”. The outcome [4] was “inactive”, the outcome [5] was “inactive” and the outcome [6] was “inactive”. For the same molecule, the Potency [7] was “inactive” and the Potency [8] was “inactive”.

In the case of `CCN(CC)CCOC(=O)C(c1ccccc1)c1ccccc1`, the outcome [1] is reported as “inactive”, the outcome [2] is reported as “inactive” and the outcome [3] is reported as “inactive”. The outcome [4] was “inactive”, the outcome [5] was “inactive” and the outcome [6] was “inactive”. For the same molecule, the Potency [7] was “inactive” and the Potency [8] was 1950 nM (active).

With `CCN(CC)CCc1nc(-c2ccccc2)no1` the outcome [1] was “inactive”, the outcome [2] was “inactive” and the outcome [3] was “inactive”. For the same molecule, the outcome [4] was “inactive”, the outcome [5] was “inactive” and the outcome [6] was “inactive”. For the same molecule, the Potency [7] was “inactive” and the Potency [8] was “inactive”.
